TGFb inhibitor: inhibitors of TGF-b signaling | AID 588855 | HepG2 CAGA-GFP TGF-b/SMAD3 reporter, GFP fluorescence, 18 h; TGF-beta stimulated, 500 pg/mL final | 1.2% of 410,000 active | Potency, µM (top dose mostly 46.1 µM), without a hit: top-dose activity, negative = inhibition, most hits filed as inhibitors; note: % is set by controls: 0 for no effect and ±100 for the full control effect; nearly all actives have a fitted effect of over 65% in size
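Read-out: total well GFP (ex488/em500-530) summed from mean per-cell fluorescence. Cells: HEPG2 CAGA-GFP, 1% FBS DMEM, 18 h at 37 degrees C with 500 pg/mL final TGF-beta. Unstimulated wells served as the full-inhibition control; stimulated DMSO wells = 0%.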
HT1080 IDH1KD tx: toxicity to HT-1080 IDH1 knockdown cells (counter line); HT-1080 IDH1 knockdown viability, ATP luminescence, 48 h; Potency, µM (highest dose often 46.1 µM), for the others: top-dose activity, negative = toxicity, most hits filed as cytotoxic; 2% of 360,000 active; AID 686971;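 note: 0% = DMSO wells and -100% = cell-free medium wells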
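% activity derives from luminescence (CellTiter-Glo), normalised to DMSO and no-cell wells. HT-1080-IDH1KD cells, 750/well, had 48 h compound exposure at 37 °C.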
TDP1 cell CPT: DT40-hTDP1 cell growth loss with CPT; chicken DT40 Tdp1-/-;hTDP1 cells + 20 nM CPT, ATP luminescence, 48 h; Potency, µM (doses to about 46.2 µM), without a hit: at the highest dose activity change, negative = growth inhibition, hits mostly inhibitors; 12% of 420,000 active; AID 686979; note: % is set by controls: 0 for no effect and ±100 for the full control effect; nearly all actives have a fitted effect of over 55% in size
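Cell growth measured by CellTiter-Glo luminescence after a minimum 48 h, 37 C compound exposure with 20 nM CPT in Tdp1-knockout DT40 cells stably expressing hTDP1, seeded 400/well; qHTS titration format.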
TDP1 cell noCPT: qHTS for Inhibitors of human tyrosyl-DNA phosphodiesterase 1 (TDP1): qHTS in cells in absence of CPT; DT40 Tdp1-/- hTDP1 cells, no CPT, ATP luminescence, 48 h; Potency, µM (titrated, usually from 46.2 µM), for inactives: top-dose activity change, negative = growth inhibition, most hits filed as inhibitors; 15% of 420,000 active; note: % is set by controls: 0 for no effect and ±100 for the full control effect; nearly all actives have a fitted effect of over 55% in size
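DT40 Tdp1-/-;hTDP1 cells, no CPT (DMSO vehicle only), 400 cells/well; compounds pin-transferred; ≥48 hr, 37 °C; CellTiter-Glo 30 min RT dark, luminescence read.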
HepG2 tox: counter-screen for TGF-b inhibitors: cytotoxicity in HepG2 cells | 0.76% of 410,000 active | Potency, µM (top dose mostly 46.1 µM), inactives show at the highest dose activity change, negative = cytotoxicity, usual class: cytotoxic | HepG2 CAGA-GFP viability, ATP luminescence, 18 h | AID 588856
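HepG2 CAGA-GFP cells (1000/well, DMEM with 1% FBS) received compound, then TGF-beta at 500 pg/mL final, and were incubated 18 hours at 37 degrees C. Viability was read by CellTiter-Glo luminescence. Media-only wells were set as complete cell-killing and DMSO as no toxicity.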
HT1080NT lethal: kills 2HG-producing HT-1080-NT fibrosarcoma cells; Potency, µM (highest dose often 46.1 µM), without a hit: top-dose activity, negative = less viability, usual class: cytotoxic; 1.6% of 360,000 active; HT-1080-NT fibrosarcoma viability, CellTiter-Glo ATP luminescence, 48 h; AID 686970;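 note: NT is the 2HG producing partner of a matched IDH1 knockdown line; 0% = DMSO-treated cells and -100% = media-only wells without cells; nearly all actives have a fitted effect of over 55% in size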
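Read-out is CellTiter-Glo luminescence after 10 minutes at room temperature, following 48 hours' compound treatment of HT-1080-NT cells (750 cells/well, RPMI, 5% FBS, 37 degrees C).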
Starred values were filed as active, the others as inactive; ? = inconclusive; · = no result shown; [ ] = dose if it differs, or a comment. Compounds with a hit are over-represented: about 17% of the library has one in this group of screens. Calls come from the whole dose curve; as a rule, active = well fitted curve in the direction sought with a large enough effect; inconclusive = small, poorly fitted or top-dose-only effect, or another doubt; inactive = no such curve, though single readings can be large; an effect the other way counts as inactive or inconclusive. Potency is the fitted concentration of half-maximal effect.

SMILES	TGFb inhibitor	HT1080 IDH1KD tx	TDP1 cell CPT	TDP1 cell noCPT	HepG2 tox	HT1080NT lethal
O=C(Nc1nc2c(s1)COc1ccccc1-2)c1cccs1	?	-0.7%	11.6µM*	23.1µM*	-36.6%	-11.6%
O=C(CN1C(=O)CCSc2ccc(S(=O)(=O)N3CCCC3)cc21)Nc1ccccc1	-1.2%	0.6%	-3.9%	-0.7%	-2.2%	11.0%
Cn1cc(C(=O)c2ccccc2)cc1-c1nc2ccccc2n1C	-3.6%	-12.1%	?	18.4µM*	-15.0%	-6.2%
O=C(CCCN1C(=O)/C(=C\c2ccccc2)SC1=S)Nc1ccc(O)cc1	?	14.6µM*	?	14.6µM*	-6.8%	23.1µM*
CCN(Cc1nc2ccccc2c(=O)[nH]1)C(=O)c1cc2c(s1)CCCCC2	7.8%	1.7%	14.6µM*	?	-49.5%	2.5%
Cc1ccc2nc(-c3ccc(Br)cc3)cc(C(=O)NCC3CCCO3)c2c1 (configuration not stated)	8.0%	10.0%	14.6µM*	14.6µM*	3.6%	11.6%
O=C(CCS(=O)(=O)c1ccccc1)Nc1nc2c(s1)COc1ccccc1-2	?	-11.5%	4.11µM*	4.61µM*	-112.7%	-8.2%
CC(NC(=O)C1CCOCC1)c1nnc2n1CCN(Cc1ccc3ccccc3c1)CC2 (configuration not stated)	·	·	14.9%[9.04 µM]	-15.6%	·	·
C=CCNC(=S)NNc1nc(Nc2ccccc2)nc(N2CCCCC2)n1	?	4.3%	14.6µM*	8.2µM*	-8.6%	-12.9%
CC1(c2ccc3c(c2)OCO3)NC(=O)N(CC(=O)Nc2ccccc2[N+](=O)[O-])C1=O (configuration not stated)	-20.3%	4.2%	-1.8%	11.7%	2.7%	-2.4%
COc1cc(C2CC(=O)Nc3c2c(=O)n(C)c(=O)n3C)cc(OC)c1OC (configuration not stated)	?	·	4.3%	3.8%	4.3%	·
CCCCN(C)CCNC(=O)c1nn(-c2ccc(OC)cc2)c(=O)c2c1c1ccccc1n2C	0.7%	-1.4%	?	18.4µM*	-27.5%	2.1%
CCOc1cc(-c2ccccc2)nc2c1CN(S(=O)(=O)c1ccc(C)cc1)C(c1cccc(Cl)c1)C2 (configuration not stated)	·	29.5%	?	9.2µM*	·	?
O=C(c1cccc(Cl)c1)N1CCN(c2ncnc3c2cnn3-c2ccccc2)CC1	15.1%	-0.9%	20.2%	-3.8%	0.1%	13.1%
Cc1ccc([N+](=O)[O-])cc1NC(=O)c1ccccc1	10.4%	-0.3%	1.2%	-16.1%	0.0%	3.6%
O=c1c2cc(Cl)ccc2[nH]c(=S)n1Cc1ccco1	24.7%	11.2µM*	?	?	-5.3%	7.94µM*
COc1cc(CNc2ncnc3c2ncn3[C@H]2CN(Cc3ccc(-c4ccccc4)cc3)C[C@@H](CO)O2)cc(OC)c1OC	?	?	8.2µM*	11.6µM*	-17.8%	?
COc1cc(Cl)c(C)cc1NC(=O)NC1COc2ccccc2C1 (configuration not stated)	-25.9%	·	-17.0%	-22.7%	-12.8%	·
O=C(CN1C(=O)C2(SCC(=O)N2c2ccccc2)c2ccccc21)Nc1ccccc1C(F)(F)F (configuration not stated)	0.6%	·	23.1µM*	?	-7.6%	·
CCOC(=O)c1cccc(NC(=O)C(C)n2c(C)c3cnn(-c4ccccc4)c(=O)c3c2C)c1 (configuration not stated)	-29.4%	·	?	-23.5%	-26.8%	·
NC(=O)c1ccc[n+](CC(=O)c2ccc(F)cc2)c1	-16.7%	19.0%	14.5%	-4.3%	25.3%	13.1%
CC(=O)CSc1nsc(SCC(C)=O)c1C#N	-10.2%	-3.5%	18.4µM*	18.4µM*	-18.9%	-7.4%
C=CCn1c(=NC(=O)c2ccccc2[N+](=O)[O-])sc2cc(S(C)(=O)=O)ccc21	-5.1%	-5.6%	16.4µM*	20.6µM*	-12.0%	-11.2%
COc1ccc(S(=O)(=O)Oc2ccccc2C(N)=O)cc1	-2.2%	3.5%	-10.4%	-17.7%	5.2%	-1.9%
c1cnc2cc3c(cc2n1)[C@@H]1CNC[C@H]3C1	·	·	2.5%	5.9%	·	·
SMILES	TGFb inhibitor	HT1080 IDH1KD tx	TDP1 cell CPT	TDP1 cell noCPT	HepG2 tox	HT1080NT lethal
COc1ccccc1C1CN(Cc2cccn2-c2ncccn2)Cc2ccccc2O1 (configuration not stated)	·	·	-10.1%[9.04 µM]	-90.0%	·	·
O=C(COc1ccc(S(=O)(=O)NC2CCCCC2)cc1)N1CCN(c2cccc(Cl)c2)CC1	?	?	?	16.4µM*	-16.8%	-2.9%[9.24 µM]
N#Cc1ccc(C(=O)Nn2cnnc2)cc1	1.6%	-0.2%	-3.6%	0.3%	-7.4%	2.9%
CC1CN(C)C(C)c2c1oc1ccc([N+](=O)[O-])cc21 (configuration not stated)	13.3%	-13.4%	-1.6%	0.7%	0.0%	-0.7%
Cc1ccc(CO)cc1Nc1ncnc2onc(-c3ccc(F)cc3)c12	1.5%	·	?	?	-13.3%	·
CCOC(=O)N1C(=O)[C@@](c2ccc(Cl)cc2)(C(C)C)N1C(=O)OCC	?	?	20.6µM*	?	15.8µM*	?
COc1ccc(OCC(=O)N(C)CC2COc3ccccc3O2)cc1 (configuration not stated)	-18.4%	-9.3%	18.4µM*	?	-39.1%	-10.7%
CN(C)c1ccc(C=O)c(F)c1	3.5%	·	17.3%	-3.5%	7.9%	·
O=C(CNC(c1ccccc1)c1ccccc1)Nc1cc([N+](=O)[O-])ccc1Cl	?	-4.4%	20.6µM*	16.4µM*	5.5%	-0.3%
O=C1NC[C@H](CCCCN2CCN(CCC3CCCCC3)C(=O)C2=O)N(CC2CCCCC2)C1=O	·	-4.9%	-0.7%	3.0%	·	3.3%
O=S(=O)(c1ccc2c(c1)OCO2)N1CCN(c2nc(-c3cccs3)nc3ccccc23)CC1	·	0.6%	?	?	·	9.5%
COc1ccccc1C=CC(=O)C=Cc1ccccc1OC	10µM*	13µM*	4.61µM*	3.26µM*	-94.2%	?

Source: PubChem (National Center for Advancing Translational Sciences (NCATS))
